Values joined by “and” are separate entries in the source; they are usually repeats but may differ in a detail not shown here. Equal values may be shown once. About 2,000 (36%) of roughly 5,500 compounds were called active. Another 18% or so got no clear call; they are omitted. Rule as the data show it: active = normalized growth mostly below about 0.91 (no sharp cut-off); inconclusive = no clear call, values can overlap the other calls; inactive = mostly above about 0.92. The list shows a part of the results.
Experiment: chemical genetic growth profiling, strain panel (AID 1159580);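 also: tested at 20 µM; growth read once vehicle control cultures reached saturation at 30 °C; 1 = growth at the plate median or of vehicle wells; lower values mean less growth of the strain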
Conditions: S. cerevisiae deletion strains, growth OD

Measured: normalized growth

C[C@]12CCC3c4ccc(O)cc4CCC3C1CC[C@@H]2OC(=O)CCC1CCCC1 (some centres undefined)
inactive: locus YAL021C, strain ccr4, hits give low values 1.03 | locus YAL026C, strain drs2, hits give low values 0.997 | locus YAL030W, strain snc1, hits give low values 1.01 | locus YBL061C, strain skt5, hits give low values 1 | locus YBR009C, strain hhf1, hits give low values 1 | locus YBR021W, strain FUR4, hits give low values 1.02 | locus YBR023C, strain chs3, hits give low values 1.03 | locus YBR171W, strain sec66, hits give low values 1.02 | locus YBR229C, strain ROT2, hits give low values 0.961 | locus YBR231C, strain swc5, hits give low values 0.98 | locus YBR279W, strain paf1, hits give low values 1 | locus YCL011C, strain gbp2, hits give low values 1.02 | locus YCL016C, strain dcc1, hits give low values 1.03 | locus YCL029C, strain bik1, hits give low values 1 | locus YCL061C, strain MRC1, hits give low values 1.01 | locus YCL069W, strain vba3, hits give low values 1.01 | locus YCR088W, strain abp1, hits give low values 1.01 | locus YDL005C, strain med2, hits give low values 1.01 | locus YDL035C, strain GPR1, hits give low values 0.959 | locus YDL040C, strain nat1, hits give low values 0.997 | locus YDL074C, strain BRE1, hits give low values 0.97 | locus YDL101C, strain DUN1, hits give low values 0.985 | locus YDL185W, strain tfp1, hits give low values 0.975 | locus YDL192W, strain arf1, hits give low values 1 | locus YDR001C, strain nth1, hits give low values 1 | locus YDR069C, strain doa4, hits give low values 0.989 | locus YDR101C, strain arx1, hits give low values 0.959 | locus YDR137W, strain rgp1, hits give low values 1.03 | locus YDR150W, strain NUM1, hits give low values 0.985 | locus YDR159W, strain sac3, hits give low values 0.982 | locus YDR162C, strain NBP2, hits give low values 0.944 | locus YDR195W, strain ref2 1 | locus YDR297W, strain sur2, hits give low values 1.01 | locus YDR318W, strain mcm21, hits give low values 1 | locus YDR334W, strain swr1, hits give low values 1.01 | locus YDR335W, strain msn5, hits give low values 1.02 | locus YDR388W, hits give low values 0.991 | locus YDR392W, strain spt3, hits give low values 0.944 | locus YDR502C, strain sam2, hits give low values 0.994 | locus YEL003W, strain gim4, hits give low values 0.988 | locus YEL037C, strain rad23, hits give low values 0.992 | locus YEL061C, strain CIN8 (second series), hits give low values 1.01 | locus YEL061C, strain CIN8, hits give low values 0.989 | locus YER015W, strain faa2, hits give low values 1 | locus YER016W, strain bim1, hits give low values 1.01 | locus YER110C, hits give low values 1.01 | locus YER111C, strain swi4, hits give low values 1.01 | locus YER155C, strain BEM2 (second series), hits give low values 1.01 | locus YER155C, strain BEM2, hits give low values 1 | locus YER167W, strain BCK2, hits give low values 1.01 | locus YFR010W, strain ubp6, hits give low values 1.01 | locus YGL078C, strain dbp3, hits give low values 0.998 | locus YGL086W, strain mad1, hits give low values 0.994 | locus YGL167C, strain pmr1, hits give low values 1.01 | locus YGL173C, strain kem1, hits give low values 1.02 | locus YGL227W, strain vid30, hits give low values 1.03 | locus YGL240W, strain doc1, hits give low values 1.05 | locus YGL248W, strain PDE1, hits give low values 0.99 | locus YGL253W, strain hxk2, hits give low values 1.01 | locus YGR135W, strain pre9, hits give low values 1.07 | locus YGR229C, strain SMI1, hits give low values 0.982 | locus YGR252W, strain gcn5, hits give low values 1.16 | locus YHR013C, strain ard1, hits give low values 1.03 | locus YHR027C, strain rpn1, hits give low values 0.995 | locus YHR030C, strain SLT2, hits give low values 0.99 and 1.03 | locus YHR079C, strain IRE1 (second series), hits give low values 0.996 | locus YHR079C, strain IRE1, hits give low values 1.04 | locus YHR094C, strain hxt1, hits give low values 0.997 | locus YHR129C, strain ARP1, hits give low values 0.992 | locus YHR142W, strain chs7, hits give low values 1.05 | locus YHR200W, strain rpn10, hits give low values 0.998 | locus YIL066C, strain RNR3, hits give low values 0.977 | locus YIL073C, strain SPO22, hits give low values 0.989 | locus YIL125W, strain kgd1, hits give low values 0.989 | locus YIR030C, strain dcg1, hits give low values 1.01 | locus YJL092W, strain hpr5, hits give low values 1.01 | locus YJL095W, strain BCK1 (second series), hits give low values 1.01 | locus YJL095W, strain BCK1, hits give low values 1.01 | locus YJL115W, strain asf1, hits give low values 1.01 | locus YJL129C, strain trk1, hits give low values 1.03 | locus YJL134W, strain LCB3, hits give low values 0.979 | locus YJL154C, strain vps35, hits give low values 1.01 | locus YJL164C, strain tpk1, hits give low values 0.996 | locus YJL166W, strain qcr8, hits give low values 1.02 | locus YJL168C, strain set2, hits give low values 0.995 | locus YJL187C, strain SWE1 (second series), hits give low values 0.976 | locus YJL187C, strain SWE1, hits give low values 1.01 | locus YJR043C, strain POL32, hits give low values 0.967 | locus YJR066W, strain TOR1, hits give low values 0.929

Source: PubChem BioAssay AID1159580 (chemical genetic matrix, 2015)
